Our source for the Potency values is PubChem BioAssay (Tox21).

A short description of assay [1]: cAMP Responsive Elements (CRE) small molecule antagonists, cell-based qHTS assay: qHTS cell viability counter screen (AID 2060913). Also: nearly all actives have a fitted effect of over 40% in size. Also: potency is read from the fitted curve at half-maximal effect. As to conditions: CRE-bla HEK293T viability, CellTiter-Glo luminescence, 5 h; series mostly up to 92.4 µM. In short, it runs like this: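 Cytotoxicity counter screen multiplexed with the CRE-bla antagonist read: HEK293T cells in DMEM with dialyzed FBS and 25 mM HEPES were treated 3 hrs under 0.25 uM final NKH477, then viability measured by CellTiter-Glo luminescence.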

Assay [2] is described as follows: cAMP Responsive Elements (CRE) small molecule agonists, cell-based qHTS assay: qHTS cell viability counter screen (AID 2060914).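 Also: viability read after 3 h of compound exposure; nearly all actives have a fitted effect of over 50% in size.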 As to conditions: CRE-bla HEK293T viability, CellTiter-Glo luminescence, 5 h; series mostly up to 92.4 µM. In outline:
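CRE-bla HEK 293T cells, plated 18 h at 37 °C, were exposed to compounds for 3 h at 37 °C/5% CO2. Viability was then measured in the same wells by CellTiter-Glo luminescence after 30 min at room temperature.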

The structures appear in SMILES notation. Inconclusive results are not listed. Entries that show only a call come without a potency. Activity calls are given as the source filed them. Calls follow the shape of the dose curve; as a rule, active = well fitted cell-killing curve with a large enough effect in the repeat runs; inconclusive = weak or mixed curves, or effect the other way; inactive = flat fitted curve, though single readings scatter.

Consider `CCCCCCO`, for which the Potency result in assay [1] was “inactive”.

On to `C=CCOC(=O)COCCC(C)C`, for which the Potency result in assay [1] was “inactive”.

Regarding `CC/C(=C(\c1ccc(O)cc1)c1ccc(OCCN(C)C)cc1)c1ccccc1`, the Potency in assay [1] was 68.7 µM (active).

With `Brc1ccc(-c2ccccc2)cc1`, in assay [1], the Potency entry is “inactive”.

As for `Oc1ccc2ccccc2c1`, the Potency entry in assay [1] was “inactive”.

On to `CCCC[O][Al]([O]CCCC)[O]CCCC`, for which the Potency result in assay [1] is “inactive”.

Take `CC(=O)Nc1ccc(OCC(O)CNC(C)C)cc1` (stereo not given): the Potency entry in assay [1] was “inactive”.

As for `COC(=O)OC`, the Potency result in assay [1] is “inactive”.

Turning to `O=P(O)(OCc1ccccc1)OCc1ccccc1`, in assay [1], the Potency entry is “inactive”.

With `CN1CCCN=C1/C=C/c1cccs1`, in assay [1], the Potency result was “inactive”.

For the compound `Cc1cccc(OCC(O)CNC(C)(C)C)c1C` (stereo not given), the Potency entry in assay [1] was “inactive”.

Take `COc1ccccc1/C=C/C=O`: the Potency result in assay [1] was “inactive”.

Take `Nc1cccc(O)c1`: in assay [1], the Potency result was “inactive”.

On to `CC(C#N)(CCC(=O)O)N=NC(C)(C#N)CCC(=O)O` (stereo not given), for which the Potency result in assay [1] was “inactive”.

On to `Cc1cc([N+](=O)[O-])ccc1N`, for which the Potency entry in assay [1] is “inactive”.

`NCCCN(CCO)CCO`: in assay [1], the Potency result was “inactive”.

For the compound `CCC(C)C1N=C(C)C(C)S1` (stereo not given), the Potency entry in assay [1] was “inactive”.

Turning to `CCOc1ccccc1C(N)=O`, in assay [1], the Potency entry was “inactive”.

`O=Cc1cc2ccccc2o1`: the Potency entry in assay [1] was “inactive”.

Consider `CCOC(=O)C1=C(C)NC(C)=C(C(=O)OCC)C1c1ccccc1/C=C/C(=O)OC(C)(C)C`, for which the Potency entry in assay [1] was “inactive”.

With `CCC(C)c1cc(C(C)(C)C)c(O)c(C(C)(C)C)c1` (stereo not given), the Potency result in assay [1] was “inactive”.

For `c1ccc(-c2ccccc2-c2ccccc2)cc1`, the Potency result in assay [1] was “inactive”.

In the case of `Cc1ccccc1N=Nc1ccc(N=Nc2c(O)ccc3ccccc23)c(C)c1`, the Potency result in assay [1] and in assay [2] was “inactive” throughout.

Take `Cc1ccc(N=Nc2c(O)c(C(=O)O)cc3ccccc23)c(S(=O)(=O)O)c1`: the Potency result in assay [1] and in assay [2] was “inactive” throughout.

With `O=C(O)[C@@H]1CSCN1`, the Potency result in assay [1] and in assay [2] was “inactive” in each case.

On to `Cc1cc(O)c(C)c(C)c1O`, for which the Potency entry in assay [1] and in assay [2] was “inactive” each time.
